The values that follow come from PubChem BioAssay AID651828 (ICCB-Longwood Screening Facility, Harvard Medical School, 2012).

The campaign covered roughly 20,000 compounds. About 25 (0.1%) were called active. Cut-off read from the data, not from the text of the source: active = % bound below about 75%; inactive = the rest. Only a selection was taken, and actives are over-represented in it overall.

This experiment deals with Nucleoprotein (Rift valley fever virus (strain ZH-548 M12)) (UniProt P21700). Put plainly: inhibitors of RVFV nucleoprotein–RNA binding, primary screen, biochemical, fluorescence polarization (AID 651828). The following applies: RVFV N-RNA binding, active compounds read low, concentration not given here. (Polarisation of emitted light reports the rotation of a fluorescent probe.)
Nucleoprotein (Rift valley fever virus (strain ZH-548 M12)), sequence (P21700 whole entry, looked up): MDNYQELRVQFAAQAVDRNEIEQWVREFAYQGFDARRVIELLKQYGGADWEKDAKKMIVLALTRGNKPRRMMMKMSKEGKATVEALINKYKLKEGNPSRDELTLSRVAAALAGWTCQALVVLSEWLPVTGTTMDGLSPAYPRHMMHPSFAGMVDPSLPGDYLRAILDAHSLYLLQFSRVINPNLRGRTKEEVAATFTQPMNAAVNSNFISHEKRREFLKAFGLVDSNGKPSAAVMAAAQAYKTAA
Take `COC(=O)CSc1nnc2c3ccccc3n(CCc3ccccc3)c2n1`: the % bound is 104% (inactive). For the molecule `CC(C)NC(=O)C(C)Oc1ccc(S(N)(=O)=O)cc1` (centres undefined), the % bound was 96.3% (inactive). With `CCN(CC)C(=O)/C=C/c1cccc2ccccc12` the figure was 101% (inactive); with `CCC(C)NC(=S)NC1CCCCC1` (centres undefined), 112% (inactive); with `COCC(C)N=CC1=C(O)CC(C)(C)CC1=O` (centres undefined), 94.3% (inactive). For `CCNC(=O)N1c2ccccc2Sc2ccccc21` the value was 93.8% (inactive); for `Cc1cccc(NC(=O)c2ccccc2-c2nc(-c3ccccc3)no2)c1`, 89.8% (inactive). For the molecule `CCCCN=Cc1c(O)n(-c2ccc(Cl)cc2)c(=O)[nH]c1=O`, the % bound was 85.2% (inactive). For `O=S(=O)(NNc1ncnc2sccc12)c1ccc(Cl)cc1` the value was 97.8% (inactive); for `COCn1c(=O)[nH]c2ccccc21`, 91.1% (inactive). Take `O=C(OCCN1C(=O)c2ccccc2C1=O)Oc1ccccc1`: the % bound was 93.9% (inactive).

For the molecule `COc1ccc(CCNC(=O)Nc2ccccc2C)cc1OC`, the % bound is 91.4% (inactive). `COC(=O)COc1cccc(NC(=O)Cc2cccs2)c1`: the % bound was 98.5% (inactive). With `CCC(=O)Nc1ccc(C(=O)n2nnc3ccccc32)cc1` the figure was 94.2% (inactive); with `Cc1ccc2oc(C(=O)N(C)c3ccccc3)c(C)c2c1`, 97.6% (inactive); with `Cc1c(Cl)cccc1NC(=O)CCn1cnc2ccccc2c1=O`, 81.8% (inactive). For `Cc1cc(C(=O)Nc2ccc(C(=O)N3CCOCC3)cc2)cs1`, the % bound is 88.4% (inactive). For `O=C(CC(F)(F)F)Nc1ccccn1` the value was 94% (inactive); for `Cc1cc(Oc2cc(C#N)c(C#N)cc2N2CCOCC2)cc(C)c1Cl`, 95.2% (inactive). In the case of `CN(C)C(=O)c1cc(Br)ccc1Cl`, the % bound was 99.9% (inactive). For `COCC(=O)N1CCN(c2ccccn2)CC1` the value was 87.2% (inactive). With `O=C(CC12CC3CC(CC(C3)C1)C2)Nc1ccc(N2CCN(C(=O)c3ccco3)CC2)cc1` the figure was 89.8% (inactive); with `Cc1cccc(N2CCN(C(=O)N(C)C)CC2)c1C`, 77.7% (inactive); with `C/C(=N\N1CCN(C)CC1)C1=C(O)c2ccccc2C1=O`, 97.6% (inactive). With `O=c1cc(-c2ccccc2)nc(SCc2ccccn2)[nH]1` the figure was 93.4% (inactive); with `COC(=O)c1sc(-c2cccs2)cc1NS(=O)(=O)c1cn(C)cn1`, 98.3% (inactive); with `CN1CCN(C(=O)c2ccccc2NC(=O)c2ccc(Cl)cc2)CC1`, 100% (inactive). Regarding `Nc1nc2nc(-c3ccccc3)cc(-c3ccccc3)n2n1`, the % bound was 92% (inactive).

Take `CNC(C)c1ccc(OC)c(OC)c1` (centres undefined): the % bound was 91% (inactive).
